{"source": "PubChem BioAssay (Tox21)", "note": "“And” between values parts separate entries of the source, which are not always exact repeats. Equal values may be shown once. Records with an inconclusive call do not appear. A call without a number means that no potency is given here. The source made the active and inactive calls. The call rests on the fitted dose curve; in most records, active means well fitted cell-killing curve with a large enough effect in the repeat runs; inconclusive means weak or mixed curves, or effect the other way; inactive means flat fitted curve, though single readings scatter. Potency means the concentration at half of the fitted maximal effect.", "data": [{"experiment": "qHTS assay to identify small molecule agonists of the androgen receptor (AR) signaling pathway in the presence of an antagonist - cell viability counter screen (AID 1259379); further: nearly all actives have a fitted effect of over 25% in size", "settings": "MDA-kb2 viability, CellTiter-Fluor, 16 h; series mostly up to 92.4 µM", "from_the_text": "National Center for Advancing Translational Sciences [NCATS]\nNIH Chemical Genomics Center [NCGC]\nU.S. Environmental Protection Agency [EPA]\nNational Institutes of Environmental Health Sciences [NIEHS]\nNational Toxicology Program [NTP]\nU.S. Food and Drug Administration [FDA]\nAndrogen receptor (AR) is an important member of nuclear receptor family. Its signaling plays a critical role in AR-dependent prostate cancer and other androgen related diseases. Considerable attention has been given in the past decades to develop methods to study and screen for the environmental chemicals that have the potential to interfere with metabolic homeostasis, reproduction, developmental and behavioral functions. Therefore AR binding assay for screening against androgen agonists and antagonists can be used to identify potential endocrine disruptors.\nMDA-kb2 cells (from ATCC, deposited by Wilson et al.) are human breast carcinoma cells that were stably transfected with a luciferase reporter gene under control of the MMTV promoter that contains response elements for both androgen receptor (AR) and glucocorticoid receptor (GR). This particular screening for measuring luciferase reporter gene activity using MDA-kb2 cells against Tox21 10K library compounds is a confirmation study on agonist mode screening in the presence of AR-antagonist compound (Nilutamide) at 3.0uM final concentration. The cytotoxicity of the compounds was tested in parallel by measuring the cell viability using CellTiter-Fluor assay system (Promega, Madison, WI) in the same wells.\nTox21 Assay Protocol Summary:\nMDA-kb2 cells (cells cultured without CO2) were dispensed at 3,000 cells/well in 4uL of culture medium into white wall/solid-bottom 1536-well plates (Corning Life Sciences, Corning, NY) using a Multidrop Combi (Thermo Fisher Scientific Inc., Waltham, MA) dispenser. The assay plates were incubated at 37C and 0% CO2 for 5hr. One uL of 3.0uM (final concentration) Nilutamide or assay buffer was added using two separate tips of Flying Reagent Dispenser (FRD, Aurora Discovery, San Diego, CA). Then 23nL of compounds dissolved in DMSO at 15 concentrations and positive controls were transferred to the assay plates using a Pintool station (Wako, San Diego, CA). The assay plates were incubated at 37C and 0% CO2 for 16 hr. After 15hr incubation at 37C, 1uL/well CellTiter-Fluor reagent (Promega Corporation) was added to each well of the assay plates using FRD. After 1hr incubation at 37C and 0% CO2, the fluorescence signal was measured using a ViewLux plate reader (PerkinElmer, Shelton, CT).", "values": [{"smiles": "COc1cc(CC(C)N)c(OC)cc1Br", "note": "(stereo not given)", "Potency": "inactive"}, {"smiles": "O=C([O-])c1ccccn1.O=C([O-])c1ccccn1.O=C([O-])c1ccccn1.[Cr+3]", "Potency": "inactive"}, {"smiles": "FC(Cl)(Cl)C(F)(Cl)Cl", "Potency": "inactive"}, {"smiles": "c1ccc2c(c1)-c1cccc3cccc-2c13", "Potency": "inactive"}, {"smiles": "Nc1ccccc1C(=O)OCCc1ccccc1", "Potency": "inactive"}, {"smiles": "[Cl-].[Cl-].[Hg+2]", "Potency": "inactive"}, {"smiles": "CCOC(=O)C1OC1(C)c1ccccc1", "note": "(stereo not given)", "Potency": "inactive"}, {"smiles": "CC(C)CCON=O", "Potency": "inactive"}, {"smiles": "CC(C)OC(=O)Cc1ccccc1", "Potency": "inactive"}, {"smiles": "CCC1CCC(=O)O1", "note": "(stereo not given)", "Potency": "inactive"}, {"smiles": "Cc1cccc(C)c1NC1=NCCCS1", "Potency": "inactive"}, {"smiles": "CC(Cc1ccccc1)NCc1ccccc1Cl", "note": "(stereo not given)", "Potency": "inactive"}, {"smiles": "CCOC(=O)c1cncn1C(C)c1ccccc1", "note": "(stereo not given)", "Potency": "inactive"}, {"smiles": "CN(C)C(=O)Nc1cccc(OC(=O)NC(C)(C)C)c1", "Potency": "inactive"}, {"smiles": "CC(O)CN1CCN(CC(=O)[O-])CCN(CC(=O)[O-])CCN(CC(=O)[O-])CC1.[Gd+3]", "note": "(stereo not given)", "Potency": "inactive"}, {"smiles": "C[C@H]1[C@@H]2Cc3ccc(O)cc3[C@@]1(C)CCN2C", "Potency": "inactive"}, {"smiles": "CCC(C)Cl", "note": "(stereo not given)", "Potency": "inactive"}, {"smiles": "Clc1ccc(Cl)c(Cl)c1", "Potency": "inactive"}, {"smiles": "C[N+](C)(C)CCOC(=O)C(O)(c1ccccc1)c1ccccc1", "Potency": "inactive"}, {"smiles": "C#C[C@]1(O)CC[C@H]2[C@@H]3CCC4=CC(=O)CCC4=C3C=C[C@@]21CC", "Potency": "inactive"}, {"smiles": "Oc1cccc(Cl)c1", "Potency": "inactive"}, {"smiles": "O=C1c2ccccc2C(=O)N1SC(Cl)(Cl)Cl", "Potency": "26.9 µM (active) and 27.3 µM (active)"}, {"smiles": "CC(C)(C)c1ccc(CCOc2ncnc3ccccc23)cc1", "Potency": "inactive"}, {"smiles": "O=C(O)C(Cl)(Cl)Br", "Potency": "inactive"}, {"smiles": "CC(Oc1cccc(Cl)c1)C(=O)O", "note": "(stereo not given)", "Potency": "inactive"}, {"smiles": "C=CCN1C[C@H](C)N([C@H](c2ccc(C(=O)N(CC)CC)cc2)c2cccc(OC)c2)C[C@H]1C", "Potency": "inactive"}, {"smiles": "O=C=NC1CCCCC1", "Potency": "inactive"}, {"smiles": "N#CC1(N=NC2(C#N)CCCCC2)CCCCC1", "Potency": "inactive"}, {"smiles": "CC(C)(C)OOC(C)(C)CCC(C)(C)OOC(C)(C)C", "Potency": "inactive"}, {"smiles": "c1ccc2c(c1)sc1ccccc12", "Potency": "inactive"}, {"smiles": "C[C@H](N)[C@H](O)c1ccc(O)c(O)c1", "Potency": "inactive"}, {"smiles": "CC(C)C1(C)N=C(c2ncccc2C(=O)O)NC1=O", "note": "(stereo not given)", "Potency": "inactive"}, {"smiles": "CN[C@@H](C)[C@H](O)c1ccccc1", "Potency": "inactive"}, {"smiles": "C[C@]12CC[C@H]3[C@@H](CCC4=CC(=O)CC[C@@H]43)[C@@H]1CC[C@@H]2OC(=O)CCc1ccccc1", "Potency": "inactive"}, {"smiles": "C[N+]1(CCC(C(N)=O)(c2ccccc2)c2ccccc2)CCCCC1", "Potency": "inactive"}, {"smiles": "CCCN(CCOc1c(Cl)cc(Cl)cc1Cl)C(=O)n1ccnc1", "Potency": "inactive"}, {"smiles": "CCc1cnc(C2=NC(C)(C(C)C)C(=O)N2)c(C(=O)O)c1", "note": "(stereo not given)", "Potency": "inactive"}, {"smiles": "CCCCNC(=O)OCC#CI", "Potency": "60.8 µM (active) and 68.6 µM (active)"}, {"smiles": "CCOP(=O)(SC(C)CC)N1CCSC1=O", "note": "(stereo not given)", "Potency": "inactive"}, {"smiles": "C=C(C)C(=O)OCCCCOC(=O)C(=C)C", "Potency": "inactive"}]}]}
